{"source": "ChEMBL document CHEMBL3988442", "about": "“University of Dundee, Small-Polar-MMV Screening Library” (2021)", "note": "The campaign covered roughly 48,000 compounds. About 13,000 (27%) showed an effect of 50% or more. The list shows a part of the results.", "data": [{"tested_on": "Wolbachia pipientis", "assay": "Anti-Wolbachia Cell-Based Screen", "assay_type": "functional", "design": "scale not given: in the data most compounds retested in dose-response had high values", "conditions": "5 µM", "units": {"Percent Effect": "%"}, "values": [{"smiles": "O=C(O)C(F)(F)F.O=C(O)C(F)(F)F.c1cncc(OC[C@@]23CCC[C@@H]2CN(CC2CCOCC2)C3)c1", "Percent Effect": 108.6}, {"smiles": "Cc1oncc1C(=O)N[C@@H]1CN(C2CCC2)C[C@@H]2CCCO[C@@H]21.O=C(O)C(F)(F)F", "Percent Effect": 88.41}, {"smiles": "COc1cccc(CC(=O)N2CCCSCC2CN2CCCC2)c1", "note": "(centres undefined)", "Percent Effect": 23.31}, {"smiles": "COc1ccc(CN2C[C@H]3CN(c4cncnc4)C(=O)[C@H]3C2)cc1.O=C(O)C(F)(F)F", "Percent Effect": -6.592}, {"smiles": "CC1CCN(C[C@H]2CN3CC[C@H]2C[C@@H]3CNC(=O)c2ccco2)CC1", "Percent Effect": -5.154}, {"smiles": "COc1cc(N2C[C@H]3CCN(CCN4CCCC4)C[C@H]3C2)ncn1.O=C(O)C(F)(F)F.O=C(O)C(F)(F)F", "Percent Effect": -9.875}, {"smiles": "O=C(NC[C@]12COC[C@H]1CN(Cc1cccnc1)C2)C1CCC1.O=C(O)C(F)(F)F.O=C(O)C(F)(F)F", "Percent Effect": 96.22}, {"smiles": "CN(C)C(=O)CN1CC[C@@H]2O[C@@H](COCc3cccnc3)CC[C@@H]21.O=C(O)C(F)(F)F.O=C(O)C(F)(F)F", "Percent Effect": -11.44}, {"smiles": "c1ccc(C(Cn2cnnc2)N2CCOCC2)nc1", "note": "(centres undefined)", "Percent Effect": 9.343}, {"smiles": "O=C(c1ccncc1)N1CCN2C[C@H](Oc3cncnc3)C[C@H]2C1", "Percent Effect": 8.644}, {"smiles": "COc1ccc(CN2C[C@H]3CCC[C@@H](CN(C)C)[C@H]3C2)cn1.O=C(O)C(F)(F)F.O=C(O)C(F)(F)F", "Percent Effect": 10.6}, {"smiles": "CCN1CC2(CC1=O)CN(Cc1ccccn1)CCN(C(C)=O)C2.O=C(O)C(F)(F)F.O=C(O)C(F)(F)F", "note": "(centres undefined)", "Percent Effect": 108.4}, {"smiles": "Cc1ccc(-c2ccnc3cc(CC(=O)N4CCN(C)CC4)nn23)cc1", "Percent Effect": 99.35}, {"smiles": "CCOCCN1C[C@@H]2CCCO[C@@H]2[C@H](NC(=O)c2cnoc2C)C1.O=C(O)C(F)(F)F", "Percent Effect": 102.3}, {"smiles": "O=C(O)C(F)(F)F.O=C(O)C(F)(F)F.O=C(O)C(F)(F)F.c1ccc(CN2C[C@@H]3CCCO[C@@H]3[C@H](Nc3ccccn3)C2)nc1", "Percent Effect": -7.621}, {"smiles": "CCC(O)CN1CCN(C(=O)Cc2ccc(OC)cc2OC)CC1", "note": "(centres undefined)", "Percent Effect": 102.8}, {"smiles": "O=C(O)C(F)(F)F.c1cc(COC[C@H]2CCC[C@]23CNCCO3)ccn1", "Percent Effect": 99.79}, {"smiles": "Cc1ccc(N2C[C@@H]3OCCN(Cc4c(C)noc4C)[C@@H]3C2)nn1", "Percent Effect": 99.73}, {"smiles": "CC(C)(C)NC(=O)CNc1ccc(C#N)c(C(F)(F)F)c1", "Percent Effect": 3.351}, {"smiles": "CCS(=O)(=O)N1CCc2c(COC)cncc2C1", "Percent Effect": 85.06}, {"smiles": "CCC(O)CN1CCN(C(=O)Cc2cc(C)ccc2OC)CC1", "note": "(centres undefined)", "Percent Effect": 134}, {"smiles": "CN1CCC2(CC1)CNC(=O)c1ccccc1O2", "Percent Effect": -4.791}, {"smiles": "CC(C)[C@@H]1CN(C(=O)C2(c3ccccc3)CCN(C)CC2)C[C@H]1N(C)C", "Percent Effect": -1.656}, {"smiles": "CCOC(=O)[C@@H]1[C@@H](c2ccccc2)CN2CCN(S(C)(=O)=O)C[C@H]12", "Percent Effect": 100.2}, {"smiles": "O=C(O)C(F)(F)F.O=C(O)C(F)(F)F.O=C(O)C(F)(F)F.c1ccc(CN2CC[C@H]3[C@H]2CCN3c2ncccn2)nc1", "Percent Effect": -2.728}, {"smiles": "c1cc(NC2CC3(CCN(Cc4cscn4)C3)C2)ncn1", "note": "(centres undefined)", "Percent Effect": 101.6}, {"smiles": "Cc1ccccc1C1(CN)CCCCC1", "Percent Effect": 0.8163}, {"smiles": "Cc1ccnc(CC(C)N(C)Cc2ccc3c(c2)OCCO3)c1", "note": "(centres undefined)", "Percent Effect": 2.178}, {"smiles": "Cc1cc(CN2C[C@@H]3CCCO[C@@H]3[C@H](NS(C)(=O)=O)C2)no1.O=C(O)C(F)(F)F", "Percent Effect": -7.292}, {"smiles": "O=C(Cc1cccs1)N1C[C@@H]2OCCN(CC3CCCC3)[C@@H]2C1.O=C(O)C(F)(F)F", "Percent Effect": -11.83}, {"smiles": "CC(C)NC(=O)[C@H]1C[C@@H]2[C@@H](C1)OCCN2Cc1cccnc1.O=C(O)C(F)(F)F.O=C(O)C(F)(F)F", "Percent Effect": 1.72}, {"smiles": "CCc1nc(CN2CCN(C(=O)Cc3c(C)noc3C)CC2)cs1", "Percent Effect": 0.6841}, {"smiles": "O=C(O)C(F)(F)F.O=C(O)C(F)(F)F.c1cnc(N2CCCC3(CCN(CC4CC4)C3)C2)nc1", "note": "(centres undefined)", "Percent Effect": -2.531}, {"smiles": "CCC(O)CN1CCN(C(=O)Cc2c(C)nc(C)[nH]c2=O)CC1", "note": "(centres undefined)", "Percent Effect": -7.478}, {"smiles": "CN1CCN([C@@H]2CN(C(=O)Cc3ccsc3)[C@@H]3CCCO[C@H]23)CC1.O=C(O)C(F)(F)F.O=C(O)C(F)(F)F", "Percent Effect": -4.372}, {"smiles": "Cc1nc(C2(NCC(=O)NCc3cccs3)CCCCC2)no1", "Percent Effect": 113.6}, {"smiles": "CCS(=O)(=O)N[C@@H]1CN(Cc2cc(C)on2)C[C@@H]2CCCO[C@@H]21.O=C(O)C(F)(F)F", "Percent Effect": -1.229}, {"smiles": "Nc1ncccc1CN1C[C@H]2OC(=O)N(Cc3ccccn3)[C@H]2C1", "Percent Effect": 0.5145}, {"smiles": "Cl.O=C(N1CCOCC1)N1CCC2(CCNC2)C1", "note": "(centres undefined)", "Percent Effect": -12.19}, {"smiles": "COC1CCC[C@@H]2CN(Cc3csc(C)n3)C[C@H]12.O=C(O)C(F)(F)F", "note": "(some centres undefined)", "Percent Effect": -10.37}, {"smiles": "CN(C)[C@@H]1CN(C(=O)Cc2ccccc2)[C@@H]2CCCO[C@H]12.O=C(O)C(F)(F)F", "Percent Effect": 100.5}, {"smiles": "O=C(NCc1cccnc1)C1=NOC2(CCCN(CCO)C2)C1", "note": "(centres undefined)", "Percent Effect": 6.778}, {"smiles": "O=C(O)C(F)(F)F.O=C(O)C(F)(F)F.c1cncc(CO[C@H]2CO[C@@]3(CCN(Cc4ccoc4)C3)C2)c1", "Percent Effect": -6.874}, {"smiles": "O=C(O)C(F)(F)F.O=C(O)C(F)(F)F.c1cncc(OC[C@]23COC[C@H]2CN(C2CCC2)C3)c1", "Percent Effect": 103}, {"smiles": "Cc1ccc(N2C[C@@H]3OCCN(CC4CC4)[C@@H]3C2)nn1.O=C(O)C(F)(F)F", "Percent Effect": 101.4}, {"smiles": "CC(=O)N1C[C@H]2CCCC(N3CCN(c4ncccn4)CC3)[C@H]2C1.O=C(O)C(F)(F)F.O=C(O)C(F)(F)F", "note": "(some centres undefined)", "Percent Effect": -9.605}, {"smiles": "CN1CC2(CCNCC2)CC1C(=O)NCCCNc1cccnc1", "note": "(centres undefined)", "Percent Effect": 9.44}, {"smiles": "CN(Cc1cccnc1)[C@@H]1CN(CC2CC2)[C@@H]2CCCO[C@H]12.O=C(O)C(F)(F)F.O=C(O)C(F)(F)F.O=C(O)C(F)(F)F", "Percent Effect": -5.445}, {"smiles": "CC(C)c1cc(N2CCCC3(CCN(C)C3)C2)ncn1", "note": "(centres undefined)", "Percent Effect": 23.89}, {"smiles": "CCN(CC)C(=O)C1CCC2(CCNCC2)O1.Cl", "note": "(centres undefined)", "Percent Effect": -5.53}, {"smiles": "Cc1nn(CCNC(C)Cn2ccnc2)c(C)c1Cl", "note": "(centres undefined)", "Percent Effect": -2.201}, {"smiles": "COCC(=O)NC(C)Cc1cccc(Br)c1", "note": "(centres undefined)", "Percent Effect": -14.37}, {"smiles": "CC(C)c1cc(CN2CCNCC2)no1", "Percent Effect": 116.8}, {"smiles": "CCc1cc(N2CCNCC2)n2nc(C)c(C)c2n1", "Percent Effect": -8.161}, {"smiles": "CCc1noc(C(C)N2CCNCC2)n1", "note": "(centres undefined)", "Percent Effect": 13}, {"smiles": "CN1CCC2(CC1)C(=O)N(c1cccnc1)c1ccc(F)cc12.Cl", "Percent Effect": -1.333}, {"smiles": "NC(=O)CN1CCCCC1c1ccc(-n2ccnc2)nc1", "note": "(centres undefined)", "Percent Effect": 114.9}, {"smiles": "O=C(c1ccc(-n2ccnc2)nc1)N1CCN2CCCCC2C1", "note": "(centres undefined)", "Percent Effect": -5.274}, {"smiles": "CN1CCCCC1c1ccc(-n2ccnc2)nc1", "note": "(centres undefined)", "Percent Effect": 128}]}]}
